Data reported in the supplement of paper PMC11732987, “Enantioselective OTUD7B fragment discovery through chemoproteomics screening and high-throughput optimisation” (Communications Chemistry, 2025).

Columns and labels:
Assay in all cases: log2 ratio of Biotin-Ahx-Ub-VS probe labelling (fragment/DMSO); higher = less target engagement (more negative = stronger competition), active = hit call of the paper (q ≤ 0.05, log2 ratio ≤ -1)
Conditions in all cases: compound concentration: 200 uM; treatment time: 3 h
[1] = molecular target: T1, USP19 (UniProt O94966)
T1 sequence (whole entry): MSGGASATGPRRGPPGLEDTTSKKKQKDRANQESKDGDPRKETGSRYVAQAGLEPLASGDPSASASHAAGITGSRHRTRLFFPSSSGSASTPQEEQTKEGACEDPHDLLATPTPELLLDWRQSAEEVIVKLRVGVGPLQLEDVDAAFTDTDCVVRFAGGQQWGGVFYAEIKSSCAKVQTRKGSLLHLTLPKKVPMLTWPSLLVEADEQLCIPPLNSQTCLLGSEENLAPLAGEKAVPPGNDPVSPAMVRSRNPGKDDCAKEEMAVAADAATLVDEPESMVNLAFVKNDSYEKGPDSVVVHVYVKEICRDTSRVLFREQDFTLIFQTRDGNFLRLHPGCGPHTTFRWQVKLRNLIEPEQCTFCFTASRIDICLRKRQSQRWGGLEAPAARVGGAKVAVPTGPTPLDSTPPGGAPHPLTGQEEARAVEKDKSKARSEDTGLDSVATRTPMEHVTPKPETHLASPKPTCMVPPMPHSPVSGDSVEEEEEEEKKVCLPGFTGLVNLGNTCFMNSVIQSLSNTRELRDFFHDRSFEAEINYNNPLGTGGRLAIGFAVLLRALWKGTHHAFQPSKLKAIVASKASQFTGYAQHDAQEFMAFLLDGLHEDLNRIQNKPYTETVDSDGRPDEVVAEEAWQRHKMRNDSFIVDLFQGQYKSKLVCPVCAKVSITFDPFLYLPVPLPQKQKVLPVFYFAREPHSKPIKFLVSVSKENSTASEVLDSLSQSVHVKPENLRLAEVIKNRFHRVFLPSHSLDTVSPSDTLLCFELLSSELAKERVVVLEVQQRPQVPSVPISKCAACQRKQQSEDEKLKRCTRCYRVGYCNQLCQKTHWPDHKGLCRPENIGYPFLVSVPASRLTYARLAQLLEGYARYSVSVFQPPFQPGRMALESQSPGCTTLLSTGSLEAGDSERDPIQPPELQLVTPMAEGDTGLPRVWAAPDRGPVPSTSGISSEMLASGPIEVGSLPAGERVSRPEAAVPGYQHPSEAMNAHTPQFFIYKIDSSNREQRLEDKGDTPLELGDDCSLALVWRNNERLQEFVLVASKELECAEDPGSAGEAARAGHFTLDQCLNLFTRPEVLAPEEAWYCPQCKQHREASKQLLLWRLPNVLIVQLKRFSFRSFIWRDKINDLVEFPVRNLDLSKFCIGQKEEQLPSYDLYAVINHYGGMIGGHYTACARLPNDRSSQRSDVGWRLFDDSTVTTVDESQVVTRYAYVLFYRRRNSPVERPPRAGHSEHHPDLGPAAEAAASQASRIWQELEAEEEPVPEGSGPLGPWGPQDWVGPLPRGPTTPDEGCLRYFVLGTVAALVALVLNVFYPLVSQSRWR
Method in brief: (§1)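 The table lists average log2 ratios of fragment over vehicle, from an unpaired t-test on global-median-normalised Spectronaut label-free quantities. Proteins with ≥2 unique peptides were used. Samples were HEK293T lysate (495 µg) treated in triplicate with fragment at 200 µM or vehicle for 3 h, then with Biotin-Ahx-Ub-VS (0.5 µM final) for 1 h, with labelled DUBs NeutrAvidin-enriched and run by diaPASEF LC-MS/MS.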

[2] = molecular target: T2, USP22 (UniProt Q9UPT9)
T2 sequence (whole entry): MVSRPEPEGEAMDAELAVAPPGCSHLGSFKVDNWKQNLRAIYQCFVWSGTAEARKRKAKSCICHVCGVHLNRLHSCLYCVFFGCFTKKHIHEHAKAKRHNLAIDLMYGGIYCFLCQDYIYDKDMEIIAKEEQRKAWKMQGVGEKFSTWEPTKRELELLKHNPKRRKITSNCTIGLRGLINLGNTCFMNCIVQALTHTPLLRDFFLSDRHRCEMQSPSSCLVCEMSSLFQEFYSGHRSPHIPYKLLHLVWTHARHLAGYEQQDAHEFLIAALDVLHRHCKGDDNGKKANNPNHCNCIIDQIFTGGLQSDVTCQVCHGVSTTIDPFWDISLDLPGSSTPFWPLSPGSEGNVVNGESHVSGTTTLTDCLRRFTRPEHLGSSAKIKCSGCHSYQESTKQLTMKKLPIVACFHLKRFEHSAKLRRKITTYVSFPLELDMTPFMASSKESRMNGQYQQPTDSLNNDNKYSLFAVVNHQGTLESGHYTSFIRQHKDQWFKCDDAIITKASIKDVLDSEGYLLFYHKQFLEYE
Method in brief: as §1

[3] = molecular target: USP24 (UniProt Q9UPU5)
Method in brief: as §1

[4] = molecular target: T3, USP25 (UniProt Q9UHP3)
T3 sequence (whole entry): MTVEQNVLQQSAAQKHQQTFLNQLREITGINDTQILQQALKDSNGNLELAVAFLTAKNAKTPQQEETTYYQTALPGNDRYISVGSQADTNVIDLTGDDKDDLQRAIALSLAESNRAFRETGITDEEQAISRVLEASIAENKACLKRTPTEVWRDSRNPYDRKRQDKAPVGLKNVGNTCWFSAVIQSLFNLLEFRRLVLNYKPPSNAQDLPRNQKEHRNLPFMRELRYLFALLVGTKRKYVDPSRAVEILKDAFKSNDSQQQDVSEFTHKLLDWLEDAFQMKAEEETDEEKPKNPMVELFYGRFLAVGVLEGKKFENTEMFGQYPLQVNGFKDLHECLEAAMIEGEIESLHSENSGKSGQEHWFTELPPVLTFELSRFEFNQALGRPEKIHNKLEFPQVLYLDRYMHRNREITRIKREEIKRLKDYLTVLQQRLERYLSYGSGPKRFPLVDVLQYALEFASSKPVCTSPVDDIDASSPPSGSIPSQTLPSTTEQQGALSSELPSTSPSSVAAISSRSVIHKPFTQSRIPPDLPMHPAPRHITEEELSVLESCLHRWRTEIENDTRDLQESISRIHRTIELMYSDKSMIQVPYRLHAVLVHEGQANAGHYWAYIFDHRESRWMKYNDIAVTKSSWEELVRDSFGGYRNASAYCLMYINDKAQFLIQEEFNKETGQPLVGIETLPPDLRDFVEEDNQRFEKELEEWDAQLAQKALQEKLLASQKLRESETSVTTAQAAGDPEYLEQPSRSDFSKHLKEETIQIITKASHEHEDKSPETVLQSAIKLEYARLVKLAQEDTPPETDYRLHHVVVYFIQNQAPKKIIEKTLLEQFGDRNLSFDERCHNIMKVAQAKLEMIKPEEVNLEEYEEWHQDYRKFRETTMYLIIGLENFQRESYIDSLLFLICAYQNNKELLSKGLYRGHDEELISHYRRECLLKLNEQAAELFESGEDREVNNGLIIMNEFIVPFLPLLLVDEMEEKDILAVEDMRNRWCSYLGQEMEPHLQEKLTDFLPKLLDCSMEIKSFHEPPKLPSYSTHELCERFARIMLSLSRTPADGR
Method in brief: as §1

[5] = molecular target: T4, USP28 (UniProt Q96RU2)
T4 sequence (whole entry): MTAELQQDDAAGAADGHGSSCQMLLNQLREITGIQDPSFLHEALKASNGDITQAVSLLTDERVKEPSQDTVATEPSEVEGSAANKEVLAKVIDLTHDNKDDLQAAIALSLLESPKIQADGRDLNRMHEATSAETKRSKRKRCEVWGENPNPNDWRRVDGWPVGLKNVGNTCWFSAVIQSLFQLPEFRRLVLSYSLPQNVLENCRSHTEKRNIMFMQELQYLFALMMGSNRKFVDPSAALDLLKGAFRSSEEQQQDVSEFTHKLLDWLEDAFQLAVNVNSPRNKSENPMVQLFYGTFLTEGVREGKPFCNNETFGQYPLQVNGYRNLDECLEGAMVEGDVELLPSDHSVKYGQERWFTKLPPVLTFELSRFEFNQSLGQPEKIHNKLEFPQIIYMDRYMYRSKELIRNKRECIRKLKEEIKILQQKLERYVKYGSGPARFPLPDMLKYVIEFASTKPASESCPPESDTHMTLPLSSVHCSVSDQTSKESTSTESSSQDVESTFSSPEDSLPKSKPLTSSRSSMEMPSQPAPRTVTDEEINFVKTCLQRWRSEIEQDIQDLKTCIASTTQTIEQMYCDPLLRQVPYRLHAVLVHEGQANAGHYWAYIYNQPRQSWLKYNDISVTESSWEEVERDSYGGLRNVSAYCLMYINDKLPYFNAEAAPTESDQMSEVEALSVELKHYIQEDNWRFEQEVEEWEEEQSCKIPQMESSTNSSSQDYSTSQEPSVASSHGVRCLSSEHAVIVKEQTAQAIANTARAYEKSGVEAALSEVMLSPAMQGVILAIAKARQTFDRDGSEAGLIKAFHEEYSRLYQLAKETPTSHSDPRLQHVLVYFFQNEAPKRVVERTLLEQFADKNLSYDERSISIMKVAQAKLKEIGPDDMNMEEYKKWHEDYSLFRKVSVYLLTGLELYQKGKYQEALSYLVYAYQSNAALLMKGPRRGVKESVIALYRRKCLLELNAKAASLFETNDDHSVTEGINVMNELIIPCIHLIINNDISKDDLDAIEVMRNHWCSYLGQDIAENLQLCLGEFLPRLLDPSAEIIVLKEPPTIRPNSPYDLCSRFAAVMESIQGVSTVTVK
Method in brief: as §1

Measured: log2 ratio of Biotin-Ahx-Ub-VS probe labelling

Sequence of USP24 (Q9UPU5 whole entry): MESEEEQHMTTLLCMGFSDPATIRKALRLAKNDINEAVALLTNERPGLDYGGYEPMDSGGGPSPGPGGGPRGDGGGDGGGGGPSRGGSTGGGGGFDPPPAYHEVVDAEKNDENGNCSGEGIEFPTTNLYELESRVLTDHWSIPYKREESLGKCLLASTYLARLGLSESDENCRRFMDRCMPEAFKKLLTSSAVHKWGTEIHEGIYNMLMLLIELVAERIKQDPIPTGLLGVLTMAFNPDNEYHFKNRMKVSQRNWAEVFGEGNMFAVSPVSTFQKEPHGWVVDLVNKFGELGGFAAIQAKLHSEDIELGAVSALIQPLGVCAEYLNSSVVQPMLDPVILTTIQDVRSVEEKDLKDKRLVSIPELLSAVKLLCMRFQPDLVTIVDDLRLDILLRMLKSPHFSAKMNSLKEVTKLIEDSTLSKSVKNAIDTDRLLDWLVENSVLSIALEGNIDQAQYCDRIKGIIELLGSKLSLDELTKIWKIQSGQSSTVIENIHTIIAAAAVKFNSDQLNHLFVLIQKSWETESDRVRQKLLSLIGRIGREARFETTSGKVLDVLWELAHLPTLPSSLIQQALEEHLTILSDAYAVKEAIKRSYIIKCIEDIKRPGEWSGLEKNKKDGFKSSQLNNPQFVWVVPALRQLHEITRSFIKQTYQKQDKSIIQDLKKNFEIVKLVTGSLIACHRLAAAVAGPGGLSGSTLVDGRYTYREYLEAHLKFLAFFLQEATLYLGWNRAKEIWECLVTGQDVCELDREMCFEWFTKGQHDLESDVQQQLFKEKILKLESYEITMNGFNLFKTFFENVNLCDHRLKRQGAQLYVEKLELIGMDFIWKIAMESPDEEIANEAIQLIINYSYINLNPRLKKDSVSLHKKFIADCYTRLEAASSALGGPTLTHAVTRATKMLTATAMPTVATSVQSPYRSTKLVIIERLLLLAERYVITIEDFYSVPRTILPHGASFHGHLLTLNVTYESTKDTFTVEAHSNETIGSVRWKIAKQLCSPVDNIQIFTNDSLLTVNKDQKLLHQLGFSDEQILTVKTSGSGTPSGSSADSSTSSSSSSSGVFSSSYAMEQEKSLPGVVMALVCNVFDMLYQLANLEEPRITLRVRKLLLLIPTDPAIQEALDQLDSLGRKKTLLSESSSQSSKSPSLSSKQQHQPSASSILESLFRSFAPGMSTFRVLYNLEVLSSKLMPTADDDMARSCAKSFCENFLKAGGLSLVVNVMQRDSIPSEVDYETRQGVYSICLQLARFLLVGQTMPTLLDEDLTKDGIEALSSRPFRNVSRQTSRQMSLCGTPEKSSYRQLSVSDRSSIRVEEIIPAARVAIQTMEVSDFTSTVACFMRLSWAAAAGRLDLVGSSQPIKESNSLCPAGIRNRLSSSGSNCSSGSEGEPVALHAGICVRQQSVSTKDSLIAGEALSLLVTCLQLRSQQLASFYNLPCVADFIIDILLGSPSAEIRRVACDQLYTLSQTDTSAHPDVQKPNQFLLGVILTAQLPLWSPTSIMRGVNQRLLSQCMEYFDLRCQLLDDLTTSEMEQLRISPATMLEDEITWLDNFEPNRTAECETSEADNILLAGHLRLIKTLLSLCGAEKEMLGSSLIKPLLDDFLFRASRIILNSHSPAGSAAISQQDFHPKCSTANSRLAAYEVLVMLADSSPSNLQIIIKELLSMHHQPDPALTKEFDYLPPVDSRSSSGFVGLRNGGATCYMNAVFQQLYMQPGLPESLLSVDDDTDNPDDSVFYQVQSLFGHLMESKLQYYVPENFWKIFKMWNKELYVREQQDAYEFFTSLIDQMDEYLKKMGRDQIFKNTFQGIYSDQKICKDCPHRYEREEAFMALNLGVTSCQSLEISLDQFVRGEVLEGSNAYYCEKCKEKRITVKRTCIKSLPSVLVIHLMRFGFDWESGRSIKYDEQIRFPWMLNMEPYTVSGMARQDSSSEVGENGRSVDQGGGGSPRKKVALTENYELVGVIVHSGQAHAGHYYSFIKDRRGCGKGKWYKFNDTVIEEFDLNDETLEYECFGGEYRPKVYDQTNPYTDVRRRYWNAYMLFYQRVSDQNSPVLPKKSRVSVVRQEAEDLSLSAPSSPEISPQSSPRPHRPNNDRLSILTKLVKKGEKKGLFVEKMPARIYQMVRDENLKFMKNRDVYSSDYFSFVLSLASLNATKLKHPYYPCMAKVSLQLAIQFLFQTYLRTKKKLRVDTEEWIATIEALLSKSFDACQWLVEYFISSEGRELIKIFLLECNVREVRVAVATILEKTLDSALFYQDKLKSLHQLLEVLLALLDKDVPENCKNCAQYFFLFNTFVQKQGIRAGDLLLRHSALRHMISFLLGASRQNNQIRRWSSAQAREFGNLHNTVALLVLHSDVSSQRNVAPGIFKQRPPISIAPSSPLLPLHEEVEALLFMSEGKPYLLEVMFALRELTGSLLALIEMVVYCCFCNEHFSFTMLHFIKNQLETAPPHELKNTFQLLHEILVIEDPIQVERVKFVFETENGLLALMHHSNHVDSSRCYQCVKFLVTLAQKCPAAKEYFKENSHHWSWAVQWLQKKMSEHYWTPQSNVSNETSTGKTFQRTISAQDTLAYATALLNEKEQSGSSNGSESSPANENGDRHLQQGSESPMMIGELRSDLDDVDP

O=C(CCl)N1CCC(C(=O)N2CCCC2)CC1
inactive: [1] -0.228 | [2] 0.0347 | [3] -0.075 | [4] -0.128 | [5] -0.299
